USP1 inh – inhibitors of human USP1/UAF1 deubiquitinase; Potency, µM (top dose mostly 57.1 µM), for the others: at the top dose activity change, negative = inhibition, usual class: inhibitors; 390,000 tested, 0.23% active; recombinant USP1/UAF1, Ub-Rhodamine cleavage fluorescence; active = well fitted inhibition curve with a large enough effect; inconclusive = small, poorly fitted or top-dose-only effect; inactive = no such curve, though single readings can be large or run the other way; note: potency is the fitted concentration of half-maximal effect; % is set by controls: 0 for no effect and ±100 for the full control effect; nearly all actives have a fitted effect of over 60% in size
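1 nM enzyme complex + cpd, 15 min RT; start with Ub-Rho 150nM final; kinetic fluorescence ex 480/em 540, 6 reads q60 s. Buffer 50mM HEPES pH 7.8, 0.5mM EDTA, 0.1 mg/ml BSA, 1mM TCEP, 0.01% Tween-20.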
D1 ag – human D1 receptor agonism; HEK293 T-REx D1 cells, calcium flux, agonist mode; activation, % at 2 µM; 360,000 tested, 1% active; note: 0% is about no effect
Target sequence (P21728 whole entry, looked up): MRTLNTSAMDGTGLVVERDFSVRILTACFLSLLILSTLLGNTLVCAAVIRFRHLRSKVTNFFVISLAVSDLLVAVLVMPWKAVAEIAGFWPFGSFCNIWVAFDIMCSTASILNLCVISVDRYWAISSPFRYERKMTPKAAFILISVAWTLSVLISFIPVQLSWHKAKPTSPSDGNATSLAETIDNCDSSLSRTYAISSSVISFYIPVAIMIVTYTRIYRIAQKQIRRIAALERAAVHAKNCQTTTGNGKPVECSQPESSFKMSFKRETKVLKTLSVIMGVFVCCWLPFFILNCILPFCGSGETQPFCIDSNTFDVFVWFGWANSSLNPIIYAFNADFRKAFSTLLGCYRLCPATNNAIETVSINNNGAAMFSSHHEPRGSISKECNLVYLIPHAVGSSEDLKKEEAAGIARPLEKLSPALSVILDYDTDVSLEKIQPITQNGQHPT
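Tetracycline-induced HEK293 TREx D1 cells, force-coupled to calcium signalling, were dye-loaded with a no-wash calcium kit. Compound was pin-added after a 10 s baseline. Fluorescence was read kinetically at 1 cycle/s for 180 s, with calcium rises flagged as agonism.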
TRHR ag – TRH receptor (human) agonism; P34981; TRHR cells, calcium flux fluo-8, FDSS agonist mode; activation, % at 2 µM; 360,000 tested, 0.18% active; AID 493084; note: 0% is about no effect
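In this calcium-flux screen, cells bearing human TRHR are dye-loaded with fluo-8, baselined for 10 cycles, then exposed to library compounds; positive kinetic calcium responses during the agonist phase mark hits, with TRH as control.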
TRHR enhancer – TRH receptor (human) allosteric enhancement; TRHR cells, fluo-8 calcium fluorescence, EC20 TRH enhancement; 360,000 tested, 0.66% active; enhancement, % at 2 µM; P34981; in the data active = enhancement above about 30%; note: 0% is about no effect
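Enhancer read-out: after compound pinning and an initial kinetic agonist-mode read, an EC20 of TRH (10 nM final) was injected and fluo-8 calcium signal (Ex 480/Em 530) followed at 1 s/cycle for 100 cycles in TRHR-expressing cells.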
D1 antagonist – antagonists of human D1 dopamine receptor | HEK293 TREx D1 cells, calcium flux, dopamine EC80; stronger effect = lower value | 360,000 tested, 3.2% active | P21728 | activity change, negative = inhibition, % at 10 µM; in the data active = activity change below about -30%; note: % is set by controls: 0 for no effect and ±100 for the full control effect
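Tetracycline-induced HEK293 T-REx cells with force-coupled D1 receptor were loaded with a no-wash calcium dye. Compound was added after a 10 s baseline and read kinetically for 180 s; EC80 dopamine was then added and calcium flux followed another 180 s.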
D1 potentiator – enhances dopamine response at the human D1 receptor | 360,000 tested, 0.036% active | potentiation, % at 10 µM | HEK293 TREx D1 cells, calcium flux, dopamine EC20 potentiation | AID 504651; in the data active = potentiation above about 30%; note: 0% is about no effect
Starred values were filed as active, the others as inactive; ? = inconclusive; · = no result given. Hits are enriched below; roughly 4.4% of the tested compounds scored in any of these assays. Cut-off read from the data, not from the text of the source, unless noted: active = activation above about 30%; inactive = the rest.

SMILES | USP1 inh | D1 ag | TRHR ag | TRHR enhancer | D1 antagonist | D1 potentiator
COc1ccccc1N1CCN(CCCCCCOc2ccc(F)cc2)CC1 | -15% | 8 | -1 | -1 | -45* | -21
O=C(c1ccccc1)c1ccc(NCCCn2ccnc2)c([N+](=O)[O-])c1 | -11% | 15 | -1 | 11 | -35* | -12
Cc1c2c(n3c(nc4ccccc43)c1C#N)N(CCN1CCOCC1)CC2 | -13% | 0 | 3 | -4 | -38* | -2
O=C(c1cnn(-c2ccc(F)cc2)c1-n1cccc1)N1CCN(c2ccccc2)CC1 | -17% | 2 | -1 | -4 | -13 | -1
COc1ccc(C(=O)Nn2c(C)nnc2-n2nc(C)cc2C)cc1OC | -10% | -2 | 0 | -2 | -31* | 3
CN1CCN(c2nc3nonc3nc2N2CCN(C)CC2)CC1 | -26% | 0 | 0 | 32* | 8 | 2
FC(F)Oc1ccc(NC(=S)NCc2cccnc2)cc1 | -7% | 5 | 0 | 4 | -3 | 6
O=C(NCCCn1ccnc1)c1ccc2ccccc2c1 | -17% | 3 | 0 | -2 | -37* | -7
CCOC(=O)C(CC)n1nc(C)c2c(C)n(-c3ccc(C)cc3)nc2c1=O (configuration not stated) | ? | 5 | -2 | 0 | -48* | -4
CC[n+]1ccc(/C=C/c2c[nH]c3ccccc23)cc1 | 28µM* | 64* | 17 | 2 | 10 | -2
CCCOc1ccc(NC(=O)CC2C(=O)N(c3cccc(C)c3)C(=O)N2CCc2ccncc2)cc1 (configuration not stated) | -6% | 0 | 0 | 3 | 0 | -3
COc1cc(/C=N/NC(=O)CNC(=O)c2ccco2)ccc1O | -1% | 4 | 0 | -7 | -48* | -2
O=C(Cn1cnc2c(oc3ccccc32)c1=O)Nc1ccccc1C(F)(F)F | -7% | 11 | 0 | 0 | -4 | -4
Cc1cc(OCC(=O)OCC(=O)c2ccc[nH]2)ccc1Cl | -6% | 10 | 0 | -7 | -34* | -3
COc1ccc(F)cc1CSc1nnnn1-c1ccc(O)cc1 | -28% | 5 | -1 | 1 | -30 | -12
COCCCn1c(=S)[nH]c2c(sc3ccccc32)c1=O | -6% | 4 | 0 | 32* | 3 | 0
Cc1ccccc1OCC(=O)OCC(=O)c1ccc[nH]1 | -15% | 2 | -2 | -4 | -32* | -6
Cc1[nH]c2ccccc2c1/C=C/C(=O)c1ccccc1 | -23% | 41* | 8 | 0 | -20 | -3
Cc1ccccc1NCc1ccc([N+](=O)[O-])s1 | -15% | -3 | -1 | -6 | -32* | -9
COc1ccc(-c2nc3ccccc3s2)cc1NC(=O)c1ccc(F)cc1 | -18% | 1 | 0 | 2 | 15 | -1
COc1ccc(CC(=O)N2CCc3cc(OC)c(OC)cc3C2COc2ccc3c(C)cc(=O)oc3c2)cc1OC (configuration not stated) | -15% | -1 | 0 | 3 | -1 | 0
CCC(=O)Nc1ccc(-c2nnc3c4ccccc4c(C)nn23)cc1 | 3% | -1 | 0 | 5 | -39* | -7
O=C1C(=C(O)c2ccccc2)C(=O)c2ccccc21 | ? | 2 | 0 | -1 | 7 | 2
Cc1ccc(C)c(Cn2c(=O)n(Cc3ccccc3)c(=O)c3sc4ccccc4c32)c1 | -23% | 0 | 0 | -4 | 8 | 0
Cc1cc(Br)ccc1NC(=O)c1coc(=O)c2ccccc12 | -16% | 1 | -3 | 2 | -1 | -1
COc1ccc(-c2ccc3c(c2)S(=O)(=O)c2cccc(C(=O)NC4CC4)c2C3=O)cc1OC | -18% | -2 | 0 | 40* | · | -1
CC(C)Oc1ccc(CNC(=O)C2CCN(c3nc4ccccc4nc3C(F)(F)F)CC2)cc1 | -11% | 3 | 0 | -2 | -4 | -1
C#CCOCCOCCOCCNc1nc(N2CCN(C(=O)CCCCCCCCCCNC(=O)[C@@H](CCC(=O)O)n3cc(CCCCCN)nn3)CC2)nc(N2CCN(C(=O)CCCCCCCCCCNC(=O)[C@H]([C@@H](C)CC)n3cc(CCCCCN)nn3)CC2)n1 | -28% | 19 | 0 | -4 | 54 | 37*
Cc1cc(C)c2c(c1)/C(=N/NS(=O)(=O)c1ccc(Br)cc1)CCC2 | -10% | 3 | 1 | 11 | 10 | 0

Assay outcomes (PubChem BioAssay)
